Source: PubChem BioAssay (NCI)
The panel holds about 83,000 compounds, 20% with a hit somewhere; the sample as a whole holds those more often.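 In brief: 96-well plates, 48 h treatment, single concentration, percent growth endpoint.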 Values without a mark were called inactive. The source made the active and inactive calls. Rule for the calls: active = growth percent below 10; inactive = the rest.

How the values were obtained:
Assay in all cases: NCI-60 one-dose screen, 48 h (100 = growth as untreated, 0 = no growth, -100 = all killed)
Details in all cases: 10 µM unless noted
SR leukemia = test system: SR leukemia
OVCAR-8 ovarian = test system: OVCAR-8 ovarian
OVCAR-5 ovarian = test system: OVCAR-5 ovarian
OVCAR-4 ovarian = test system: OVCAR-4 ovarian
SK-OV-3 ovarian = test system: SK-OV-3 ovarian
IGROV1 ovarian = test system: IGROV1 ovarian
OVCAR-3 ovarian = test system: OVCAR-3 ovarian
HS 578T breast = test system: HS 578T breast
NCI/ADR-RES ovarian = test system: NCI/ADR-RES ovarian
T-47D breast = test system: T-47D breast
BT-549 breast = test system: BT-549 breast
MDA-MB-435 melanoma = test system: MDA-MB-435 melanoma
SW-620 colon = test system: SW-620 colon
MCF7 breast = test system: MCF7 breast
HCT-116 colon = test system: HCT-116 colon
HCC-2998 colon = test system: HCC-2998 colon
KM12 colon = test system: KM12 colon
MDA-MB-468 breast = test system: MDA-MB-468 breast
RPMI-8226 leukemia = test system: RPMI-8226 leukemia

Row | Compound | growth (SR leukemia) | growth (OVCAR-8 ovarian) | growth (OVCAR-5 ovarian) | growth (OVCAR-4 ovarian) | growth (SK-OV-3 ovarian) | growth (IGROV1 ovarian) | growth (OVCAR-3 ovarian) | growth (HS 578T breast) | growth (NCI/ADR-RES ovarian) | growth (T-47D breast) | growth (BT-549 breast) | growth (MDA-MB-435 melanoma) | growth (SW-620 colon) | growth (MCF7 breast) | growth (HCT-116 colon) | growth (HCC-2998 colon) | growth (KM12 colon) | growth (MDA-MB-468 breast) | growth (RPMI-8226 leukemia)
1 | CN(C)CCn1c2ccccc2c2nc3cc(C(F)(F)F)ccc3nc21 | 11.1% | 35.7% | 38.8% | 54.3% | 41.5% | 22.4% | 69.2% | 65.8% | 30.2% | 59.4% | 62.2% | 40.3% | 22.5% | 6.18% (active) | 16.8% | 41.6% | 42.9% | 35.3% | –
2 | NS(=O)(=O)c1ccc(N=Nc2c(O)n(CC(=O)Nc3ccccc3Cl)c3ccccc23)cc1 | 26.9% | 1.19% (active) | 56.3% | 53% | 36.7% | 18% | 21.3% | 50.5% | – | 19.7% | -4.12% (active) | 34.5% | 24.5% | 6% (active) | 8.6% (active) | 28.3% | 17.1% | 26.3% | –
3 | COC(=O)/C=C/c1cccc2c1C(=O)NC(C)(c1cc3ccccc3oc1=O)N2 (stereo not drawn) | 58.7% | 66.9% | 77.6% | 70% | 41.7% | 32% | 74.1% | 72% | 80.1% | 51.4% | 58.2% | 78.2% | 72.2% | 82.2% | 44.6% | 74.4% | 68.8% | – | –
4 | COc1cc(CNC(=O)/C=C/c2ccc3c(c2)OCO3)ccc1OCc1cn(-c2ccc([N+](=O)[O-])cc2)nn1 | 69.3% | 90.5% | 97.7% | – | 99.3% | 107% | 108% | – | 86.7% | 65.5% | 71.9% | 101% | – | 81.8% | 85.3% | 104% | 100% | 72.4% | 74.2%
5 | Clc1cccc(-c2ccc(OCCCN3CCN(c4ccncc4)CC3)cc2)c1 | -38.5% (active) | 37.9% | 69.7% | – | – | 49.6% | 0.45% (active) | -2.27% (active) | 5.66% (active) | -37.5% (active) | 20.4% | -51.6% (active) | -66.2% (active) | -61.4% (active) | -76.7% (active) | -91.5% (active) | -43.8% (active) | -62.3% (active) | -39.1% (active)
6 | C#CCOc1cc(N(CC)CC)ccc1C(C(=O)NC(C)(C)C)N(C(=O)C1CCc2cc(F)ccc2O1)c1ccc(Br)cc1 (stereo not drawn) | 54% | 89.3% | 87.1% | 82.3% | 95.3% | 80.2% | 107% | 88.3% | 89.4% | 71.3% | 75% | 69.9% | 77.9% | 52.8% | 35.6% | 100% | 60.4% | 61.2% | –
7 | O=c1[nH]n(C(=S)N/N=C/c2ccccc2Cl)c(=O)c2ccccc12 | -13.8% (active) | 4.91% (active) | 9.48% (active) | – | 23.4% | 7.53% (active) | 24% | – | -9.23% (active) | 12.2% | -57.5% (active) | 22.4% | – | 10.7% | -83.4% (active) | -36.5% (active) | 8.85% (active) | -26.7% (active) | -1.71% (active)
8 | COc1c(F)ccc(C(=O)Nc2ccc3nc(NC(=O)C4CCCN(S(=O)(=O)c5ccc(Br)c(F)c5)C4)sc3c2)c1F (stereo not drawn) | 47.2% | 98.1% | 102% | 75.4% | 102% | 82.2% | 96.8% | 72.8% | 83.4% | 67.5% | 77% | 92.3% | 96.5% | – | 62.7% | 109% | 79.2% | 92% | –
9 | N/C(=N\N=C\c1ccc([N+](=O)[O-])cc1)c1c(N)nc(=S)[nH]c1-c1ccc(Cl)cc1Cl | 76.9% | 98.4% | 111% | 111% | 89.1% | 94.9% | 110% | 87.1% | 105% | 95.3% | 75.6% | – | 108% | 88.2% | 85.2% | 106% | 108% | 90.8% | –
10 | COc1ccc(-c2nc3cc(C)ccc3n2CC(=O)N=Nc2c(O)[nH]c3ccccc23)cc1 | 0.97% (active) | -58.1% (active) | 13.8% | -25.3% (active) | 47.8% | 59.3% | -33.8% (active) | 4.27% (active) | -47.1% (active) | 28.9% | -63.2% (active) | 12.4% | 6.89% (active) | 20% | -95.1% (active) | 26.8% | 14.1% | -0.636% (active) | –
11 | CCN(CC)c1ccnc(CNCCSC(c2ccccc2)(c2ccccc2)c2ccc(OC)cc2)c1 | -49.4% (active) | -78.6% (active) | -11.9% (active) | 14.1% | -8.81% (active) | -2.91% (active) | -43% (active) | -33.2% (active) | -64.5% (active) | -15.8% (active) | -25.4% (active) | -63.8% (active) | -66.6% (active) | -50.8% (active) | -78.6% (active) | -80.5% (active) | -49.8% (active) | -64.1% (active) | –
12 | CN(C)c1nc(NCCNS(=O)(=O)c2ccc(C(=O)/C=C/c3ccc(Cl)cc3)cc2)nc(Nc2ccc(F)cc2)n1 | -41.1% (active) | -73.5% (active) | -67% (active) | -28.3% (active) | 26% | -49.6% (active) | -94.8% (active) | 25.8% | -83.5% (active) | -10% (active) | -66.9% (active) | -87.8% (active) | -95.1% (active) | -77.1% (active) | -91.4% (active) | -91.6% (active) | -83.6% (active) | – | –
13 | Cn1cc(-c2nnc(N)nc2-c2c[nH]c3ccccc23)c2cccnc21 | 25.2% | 49.7% | 77.8% | 76.8% | 64.6% | 39.5% | 25.9% | 41.4% | 76.3% | 44.6% | 34.7% | -28.9% (active) | 16.5% | 22.5% | 18.2% | 81% | 17.2% | 33.4% | –
14 | Cc1cc2nc3c4ccccc4n(CC4=NCCN4)c3nc2cc1C | 0.0191% (active) | -21.1% (active) | -76.9% (active) | -0.803% (active) | 15.6% | 16.1% | 55.2% | 76.4% | 18.6% | 15.4% | 4.52% (active) | -86.6% (active) | -40.2% (active) | -90.5% (active) | -92.8% (active) | -46.6% (active) | 43% | -57.3% (active) | –
15 | O=C(Cn1c2c(sc1=O)[C@H]1[C@@H](O)[C@@H](O)[C@H](O)[C@@H]1CS2)N1CCOCC1 | 99.6% | 108% | 103% | 102% | 94.1% | 105% | 105% | 93.3% | 104% | 93.6% | 99.3% | – | 107% | 98.4% | 110% | 111% | 103% | 105% | –
16 | Cc1cc2c(cc1Cl)C(=O)/C(=C/c1ccc(F)cc1)O2 | 89.1% | 97.5% | 106% | 90.9% | 100% | 20.9% | 124% | 97.1% | 93.3% | 69.1% | 85% | 106% | 111% | 37.9% | 73.5% | 117% | 92.7% | 91.1% | –
17 | CC1(C)CC[C@]2(C(=O)Nc3ccccc3)CC[C@]3(C)C(=CCC4[C@@]5(C)C[C@@H](O)[C@H](O)[C@@](C)(CO)C5CC[C@]43C)C2C1 (stereo partly drawn) | 15.2% | 62.7% | 86.2% | – | – | 79% | 73.4% | 62.8% | – | 26.9% | 57% | 47.9% | 72.2% | 19.6% | 34.3% | 81.9% | 55.7% | 22.2% | 9.08% (active)
